The target of assay [1] is Luciferin 4-monooxygenase (Photinus pyralis) (UniProt P08659). In words: qHTS assay to identify small molecule inhibitors of firefly luciferase (AID 1224835). Note: nearly all actives have a fitted effect of over 25% in size. Note: potency is the fitted concentration of half-maximal effect. The method in brief:
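Quantitative HTS format; KM concentrations of both substrates. Purified P. pyralis FLuc activity quantified from luminescence images.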
Background: Quantitative high-throughput screening tests each substance at several concentrations.

Assay [2] can be described thus: qHTS assay to identify small molecule agonists of the constitutive androstane receptor (CAR) signaling pathway - cell viability counter screen (AID 1224836). Note: series mostly up to about 92 µM; nearly all actives have a fitted effect of over 45% in size. The method in brief:
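Cells were seeded and incubated 4 hrs. Compounds were added across 15 concentrations together with PK11195 at 0.75 uM final. Plates were incubated 23 hrs at 37 C. CellTiter-Fluor was added and fluorescence measured.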

Assay [3] is described as follows: qHTS assay to identify small molecule antagonists of the constitutive androstane receptor (CAR) signaling pathway - cell viability counter screen (AID 1224837). Note: series mostly up to about 92 µM; nearly all actives have a fitted effect of over 45% in size. The method in brief: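 HepG2-CYP2B6-hCAR cells, 2500/well, 4 hr pre-incubation; compound titration, 15 conc.; CITCO 50 nM final; 23 hr, 37 C/5% CO2; CellTiter-Fluor, fluorescence intensity.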
Assay [4] deals with Nuclear receptor subfamily 1 group I member 3 (Homo sapiens) (UniProt Q14994). In words: qHTS assay to identify small molecule agonists of the constitutive androstane receptor (CAR) signaling pathway (AID 1224839).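 Note: HepG2 cells stably carrying human CAR and a CYP2B6 luciferase reporter; series mostly up to about 92 µM; nearly all actives have a fitted effect of over 15% in size.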 The method in brief: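 Cells were plated and incubated 4 hrs, then dosed with compounds at 15 concentrations. PK11195 was added to 0.75 uM final. After 24 hrs at 37 C, luciferase luminescence was measured.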

Assay [5] can be described thus: qHTS assay to identify small molecule antagonists of the estrogen related receptor signaling pathway with the pleiotropic PPARgamma coactivator (PGC) from Tox21 10K library (AID 1224841; call rule not given here; note: series mostly up to about 92 µM; actives are mostly falling curves and most rising ones were filed inactive; nearly all actives have a fitted effect of over 50% in size). Summed up:
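PGC/ERR cell line, 2,000 cells/well; 6 h pre-incubation 37 C/5% CO2; compounds (DMSO) pinned in; 18 h, 37 C; One-Glo, 30 min RT; luminescence.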

A short description of assay [6]: qHTS assay to identify small molecule agonists of the estrogen related receptor signaling pathway with the pleiotropic PPARgamma coactivator (PGC) from Tox21 10K library (AID 1224842). Note: nearly all actives have a fitted effect of over 15% in size. Summed up:
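PGC/ERR reporter cells (NTP line) were seeded 2,000 per well, rested 6 h at 37 C/5% CO2, then pin-dosed with compounds in DMSO for 18 h at 37 C; luciferase read by One-Glo luminescence after 30 min at room temperature.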

The nature of assay [7]: qHTS assay to identify small molecule agonists of the hypoxia (HIF-1) signaling pathway - cell viability counter screen (AID 1224844; calls by dose curve; note: nearly all actives have a fitted effect of over 50% in size). The method in brief: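 ME-180 HRE-bla cells, 2,000/well, 0.5% dialyzed FBS; 5 hr settle, 17 hr compound at 37C/5% CO2; CCF4-AM reporter read first, then CellTiter-Glo luminescence after 30 min RT.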
The target of assay [8] is Nuclear receptor subfamily 1 group I member 3 (Homo sapiens) (UniProt Q14994). In words: qHTS assay to identify small molecule antagonists of the constitutive androstane receptor (CAR) signaling pathway (AID 1224838).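 Note: HepG2 cells stably expressing hCAR with CYP2B6 luciferase reporter stimulated by CITCO; nearly all actives have a fitted effect of over 40% in size.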 Note: potency is the fitted concentration of half-maximal effect. Summed up:
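HepG2-CYP2B6-hCAR cells; 4 h pre-incubation; cpd (15 conc) + CITCO 50 nM final; 24 h, 37 C/5% CO2; ONE-Glo, luminescence.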

Assay [9] deals with Thyrotropin receptor (Homo sapiens) (UniProt P16473). In words: qHTS assay to identify small molecule agonists of the thyroid stimulating hormone receptor (TSHR) signaling pathway (AID 1224843; calls by dose curve; note: nearly all actives have a fitted effect of over 45% in size). The method in brief: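 Cell line HEK293 with TSHR; density 800/well. Exposure 30 min RT. Readout HTRF cAMP (cAMP-d2/anti-cAMP-cryptate), 1 h RT before reading.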
Assay [10] can be described thus: qHTS assay to identify small molecule antagonists of the estrogen related receptor signaling pathway with the pleiotropic PPARgamma coactivator (PGC) from Tox21 10K library - cell viability counter screen (AID 1224840; active = well fitted cell-killing curve with a large enough effect in the repeat runs, not every such curve was filed as active; note: nearly all actives have a fitted effect of over 40% in size). Summed up: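 PGC/ERR cells, 2,000/well; 6 h pre-incubation 37 C/5% CO2; cpd in DMSO via pin tool; 17.5 h 37 C; CellTiter-Fluor, 30 min; fluorescence.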

Structures are written as SMILES. Inconclusive results are not listed. Values without a mark were called inactive. Calls of active or inactive are those of the source. Unless noted, calls come from the whole dose curve; as a rule, active = well fitted curve in the direction sought with a large enough effect in the repeat runs; inconclusive = weak or mixed curves; inactive = no such curve, though single readings can be large; an effect the other way counts as inactive or inconclusive.

Luciferin 4-monooxygenase (Photinus pyralis), sequence (P08659 whole entry, looked up): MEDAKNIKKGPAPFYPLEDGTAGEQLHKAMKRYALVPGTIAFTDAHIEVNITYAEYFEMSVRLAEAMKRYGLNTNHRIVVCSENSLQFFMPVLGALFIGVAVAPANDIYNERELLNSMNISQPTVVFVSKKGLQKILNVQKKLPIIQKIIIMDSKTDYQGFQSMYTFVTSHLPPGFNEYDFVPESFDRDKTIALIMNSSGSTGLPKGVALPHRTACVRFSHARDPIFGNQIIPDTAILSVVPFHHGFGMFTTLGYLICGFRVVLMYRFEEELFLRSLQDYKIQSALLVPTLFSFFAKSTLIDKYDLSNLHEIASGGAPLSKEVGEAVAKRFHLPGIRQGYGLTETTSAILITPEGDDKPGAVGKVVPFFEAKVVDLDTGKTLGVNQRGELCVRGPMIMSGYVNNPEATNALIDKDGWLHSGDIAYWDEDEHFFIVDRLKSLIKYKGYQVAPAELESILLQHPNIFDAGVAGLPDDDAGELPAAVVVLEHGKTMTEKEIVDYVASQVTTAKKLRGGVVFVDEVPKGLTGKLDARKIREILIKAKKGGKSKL
Nuclear receptor subfamily 1 group I member 3 (Homo sapiens), sequence (Q14994 whole entry, looked up): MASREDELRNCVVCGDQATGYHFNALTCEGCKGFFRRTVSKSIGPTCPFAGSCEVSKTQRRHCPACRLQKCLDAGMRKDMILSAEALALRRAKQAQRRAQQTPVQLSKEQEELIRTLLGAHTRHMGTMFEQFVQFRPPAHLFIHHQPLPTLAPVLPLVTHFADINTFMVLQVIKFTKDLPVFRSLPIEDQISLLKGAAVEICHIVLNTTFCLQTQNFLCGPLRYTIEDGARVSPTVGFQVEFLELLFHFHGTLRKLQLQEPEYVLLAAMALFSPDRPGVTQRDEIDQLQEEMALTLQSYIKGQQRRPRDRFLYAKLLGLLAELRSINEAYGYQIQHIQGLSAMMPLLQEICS
Thyrotropin receptor (Homo sapiens), sequence (P16473 whole entry, looked up): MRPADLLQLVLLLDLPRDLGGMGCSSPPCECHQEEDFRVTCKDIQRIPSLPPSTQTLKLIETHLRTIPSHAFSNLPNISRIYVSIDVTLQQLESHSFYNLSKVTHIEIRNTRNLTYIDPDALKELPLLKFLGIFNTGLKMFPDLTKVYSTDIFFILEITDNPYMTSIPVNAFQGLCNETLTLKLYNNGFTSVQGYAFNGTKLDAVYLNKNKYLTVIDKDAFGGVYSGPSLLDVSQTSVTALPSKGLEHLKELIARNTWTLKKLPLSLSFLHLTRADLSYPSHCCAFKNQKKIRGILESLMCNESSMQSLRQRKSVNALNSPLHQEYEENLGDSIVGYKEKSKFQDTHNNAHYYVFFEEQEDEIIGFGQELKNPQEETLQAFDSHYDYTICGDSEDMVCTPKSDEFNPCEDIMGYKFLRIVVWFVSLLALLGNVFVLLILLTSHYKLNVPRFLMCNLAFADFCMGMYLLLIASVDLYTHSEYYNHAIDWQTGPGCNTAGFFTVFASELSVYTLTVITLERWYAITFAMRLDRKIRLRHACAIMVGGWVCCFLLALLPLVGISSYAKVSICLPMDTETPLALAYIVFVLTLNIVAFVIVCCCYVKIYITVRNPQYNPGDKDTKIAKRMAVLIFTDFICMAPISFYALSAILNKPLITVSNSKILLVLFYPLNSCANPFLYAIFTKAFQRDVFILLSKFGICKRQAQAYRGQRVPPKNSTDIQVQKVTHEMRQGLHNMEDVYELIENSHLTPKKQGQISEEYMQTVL

Consider `Nc1ccn([C@@H]2O[C@H](CO)[C@@H](O)[C@@H]2O)c(=O)n1`, for which the Potency entry in assay [1], in assay [4], in assay [5], in assay [6] and in [7] was “inactive” each time. Besides, the result in [2] and in [3] was inactive.
For the molecule `C=C(C)C(=O)OCC(O)CO` (stereo unspecified), the Potency result in assay [1], in assay [8], in [5], in assay [6], in [9] and in assay [7] was “inactive” in each case. The call in assay [2] and in assay [3] was inactive.
In the case of `CCOc1ccc2nc(S(N)(=O)=O)sc2c1`, the Potency in assay [1] is 34.7 µM (active). The molecule was called inactive in [2], in assay [3] and in assay [10]. Also, the Potency entry in assay [8], in assay [9] and in [7] was “inactive” throughout.
With `CCCC[N+](C)(CCCC)CCCC`, the Potency result in [1], in assay [8], in [9] and in [7] was “inactive” throughout. Further, the outcome in assay [2], in assay [3] and in [10] was inactive.
Consider `Cc1nc2ccc(CN(C)c3ccc(C(=O)N[C@@H](CCC(=O)O)C(=O)O)s3)cc2c(=O)[nH]1`, for which the Potency result in assay [1], in [8], in assay [4], in [9] and in assay [7] was “inactive” each time. In addition, the molecule was classed as inactive in [2] and in assay [3].
In the case of `CCCCCCC#CC(=O)OC`, the Potency result in [1], in assay [8], in assay [5], in [6] and in assay [7] was “inactive” each time. Moreover, the call in assay [2], in [3] and in [10] was inactive.
In the case of `CC(=O)c1ccccc1[N+](=O)[O-]`, the Potency result in assay [1], in [8], in assay [4], in assay [5], in assay [6] and in [9] was “inactive” throughout. The Potency result in assay [7] is “inactive”. Besides, the result in assay [2] and in assay [3] was inactive.
As to `CCN[C@H]1C[C@H](C)S(=O)(=O)c2sc(S(N)(=O)=O)cc21`, the Potency entry in [1], in assay [4], in assay [9] and in assay [7] was “inactive” throughout. The call in assay [2], in [3] and in assay [10] was inactive.
Take `CNC(=O)Nc1ccc(Cl)c(Cl)c1`: in [1], the Potency was 56.4 µM (active). Further, the call in assay [2], in assay [3] and in [10] was inactive. Further, the Potency entry in [8], in assay [9] and in assay [7] was “inactive” throughout.
For `NS(=O)(=O)Cc1noc2ccccc12`, the Potency entry in assay [1], in assay [8], in assay [5], in assay [6], in assay [9] and in assay [7] was “inactive” in each case. Also, the call in [2], in assay [3] and in assay [10] was inactive.
`CC(=O)N1C[C@H](O)C[C@H]1C(=O)O`: the Potency result in assay [1], in assay [8], in assay [9] and in assay [7] was “inactive” in each case. The molecule was classed as inactive in assay [2], in [3] and in [10].
For the molecule `CCCOC(=O)CC`, the Potency result in [1], in assay [8], in assay [4], in [9] and in assay [7] was “inactive” in each case. Further, the molecule was called inactive in assay [2] and in assay [3].
Take `CCCCCC(C)N` (stereo unspecified): the Potency result in assay [1], in [8], in assay [9] and in assay [7] was “inactive” in each case. In addition, the molecule was classed as inactive in assay [2], in [3] and in assay [10].
On to `CC(C)CC(C)(N)C#N` (stereo unspecified), for which the Potency entry in assay [1], in [8], in [4] and in assay [7] was “inactive” throughout. Further, the molecule was classed as inactive in [2], in [3] and in assay [10].
On to `CCC(C)(CCCC(C)C)OC(C)=O` (stereo unspecified), for which the Potency entry in assay [1], in assay [8], in assay [9] and in [7] was “inactive” in each case. For the same molecule, the call in [2], in [3] and in assay [10] was inactive.
Turning to `CCOC(=O)OC(C)OC1=C(C(=O)Nc2ccccn2)N(C)S(=O)(=O)c2ccccc21` (stereo unspecified), the Potency result in assay [1], in [8], in assay [5], in assay [6], in assay [9] and in assay [7] was “inactive” throughout. Further, the molecule was classed as inactive in [2] and in [3].
On to `C[C@H]1C[C@H]2[C@@H]3CCC4=CC(=O)C=C[C@]4(C)[C@H]3C(=O)C[C@]2(C)[C@@]1(O)C(=O)CO`, for which the Potency result in assay [1], in assay [8], in [5], in assay [6], in [9] and in assay [7] was “inactive” throughout. The outcome in assay [2], in assay [3] and in assay [10] was inactive.
As to `Nc1ccn([C@@H]2O[C@H](CO)[C@@H](O)C2(F)F)c(=O)n1`, the Potency result in [1], in assay [9] and in assay [7] was “inactive” in each case. Besides, the molecule was called inactive in assay [2], in [3] and in [10]. For the same molecule, in assay [8], the Potency was 0.596 µM (active).
Turning to `CCCCOC(=O)CCC(C)=O`, the Potency result in [1], in assay [8], in assay [9] and in assay [7] was “inactive” in each case. Besides, the molecule was classed as inactive in assay [2], in [3] and in [10].
Take `O=C(O)CC(C(=O)O)S(=O)(=O)O` (stereo unspecified): the Potency entry in assay [1], in assay [8], in assay [4], in [5], in assay [6] and in [9] was “inactive” throughout. In addition, the Potency result in [7] was “inactive”. The molecule was classed as inactive in [2] and in [3].
Take `CO/N=C(\C(=O)N[C@@H]1C(=O)N2C(C(=O)O)=C(CSc3nc(=O)c(O)nn3C)CS[C@H]12)c1csc(N)n1`: the Potency result in [1], in [8], in assay [4], in assay [5], in assay [6] and in assay [9] was “inactive” in each case. In addition, in assay [7], the Potency result is “inactive”. Also, the molecule was classed as inactive in assay [2] and in assay [3].
Consider `C=CC(C)(CCC=C(C)C)OC(=O)CC` (stereo unspecified), for which the Potency result in [1], in assay [8], in [9] and in assay [7] was “inactive” each time. For the same molecule, the outcome in assay [2], in assay [3] and in assay [10] was inactive.
In the case of `C=COC(=O)C(C)(CC)CCC(C)C` (stereo unspecified), the Potency entry in [1], in [8], in assay [4] and in [7] was “inactive” throughout. Further, the molecule was classed as inactive in [2], in [3] and in [10].
Take `COCCOC[C@H](CC1(C(=O)NC2CCC(C(=O)O)CC2)CCCC1)C(=O)Oc1ccc2c(c1)CCC2` (stereo partly specified): the Potency result in assay [1], in assay [8], in assay [4], in [5], in assay [6] and in assay [7] was “inactive” throughout. Moreover, the outcome in assay [2] and in [3] was inactive.
Take `O=[N+]([O-])c1cncn1CCN1CCOCC1`: the Potency entry in assay [1], in assay [4], in assay [9] and in assay [7] was “inactive” throughout. The call in [2], in assay [3] and in assay [10] was inactive.
For the molecule `N[C@@H](CCC(=O)O)C(=O)O`, the Potency result in assay [1], in assay [8], in assay [4], in assay [9] and in assay [7] was “inactive” each time. Moreover, the call in assay [2] and in assay [3] was inactive.
